The structures appear in SMILES notation.

A short description of the experiment: COS7 lysate on small-molecule microarray, probe aHis, 635 nm (AID 1123).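 Note: z-score combines 667nm fluorescence intensity with signal-to-noise per printed compound spot.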 As to conditions: COS7 cell lysate, fluorescence, higher = more signal.
With `COC(=O)c1c2oc(c1C(=O)OC)C(=O)N(Cc1ccccc1)Cc1cn(nn1)C[C@H](Cc1ccccc1)NC(=O)N[C@H](CO)CC2`, the composite z-score came out at 0.87.

The molecule `O=C1O[C@H](c2ccccc2)[C@H](c2ccccc2)N2[C@H]1[C@@H](C(=O)Nc1nc3ccccc3s1)[C@]1(C(=O)Nc3ccc(C#CC4(O)CCCCCC4)cc31)[C@H]2c1ccccc1OCCO` displayed a composite z-score of 1.82.

In turn, `O=C1O[C@@H](c2ccccc2)[C@@H](c2ccccc2)N2[C@@H](c3ccccc3OCCO)[C@]3(C(=O)Nc4ccc(C#CCCO)cc43)[C@@H](C(=O)N3CCCCCCC3)[C@H]12` displayed a composite z-score of 5.27.

In turn, `CC(C)N1CC=CC23O[C@@H]4C=CCOC(=O)[C@@H]4[C@H]2C(=O)N(CCCO)[C@@H]3C1=O` (stereo not given in full) came in with a composite z-score of 2.76.

The molecule `COc1ccc([Si](C)(C)[C@@H]2[C@@H](CC(=O)N(CCO)Cc3ccccc3)O[C@]3(C(=O)N(Cc4cccc(N5CCOC5=O)c4)c4ccccc43)[C@H]2C)cc1` gave a composite z-score of 1.22.

`COC(=O)[C@@]1(Cc2ccc(F)cc2)[C@H]2c3cc(C(=O)N4CCCC4)n(CCN4CNCC4=O)c3C[C@H]2CN1C(=O)c1ccccc1` had a composite z-score of 3.18.

As for `C=C[C@@H](COC(C)=O)N(C(=O)OC(C)(C)C)S(=O)(=O)c1ccc(Br)cc1`, the composite z-score was determined as 0.155.

On to `CN(C)C(=O)[C@]1(CCS(=O)(=O)c2ccccc2)N=C(c2ccc(OCCCO)cc2)O[C@@H]1c1ccccc1N=[N+]=[N-]`, for which the composite z-score came out at 2.93.

As to `O=C1NC(=O)C2C1C=CC(C(O)c1ccco1)N2Nc1ccccn1` (stereo not given), the composite z-score amounted to 0.0264.

In turn, `C=CC[C@]1(C(=O)NCCN2CCOCC2)N=C(c2ccc(OCCCO)cc2)O[C@H]1c1ccccc1CN=[N+]=[N-]` gave a composite z-score of 1.41.

Molecule `CCOC(=O)C[C@H]1[C@H](OC(=O)c2ccccc2-c2ccccc2)[C@@H](NC(=O)c2ccc(-c3ccccc3)cc2)c2cc(OCCCO)ccc2N1C(=O)c1ccc2ccccc2n1` yielded a composite z-score of 0.406.

Molecule `CCCC[C@@H](O)C1=C(COc2ccccc2)C[C@H]2C(=O)N(C)C(=O)[C@H]2[C@H]1CO` came in with a composite z-score of -0.61.

For the molecule `COCCOC(=O)N1C(=O)[C@@]2(c3cc(C#Cc4ccc(OC)cc4)ccc31)[C@H](C(=O)Nc1nc3ccccc3s1)[C@H]1C(=O)O[C@H](c3ccccc3)[C@H](c3ccccc3)N1[C@@H]2c1ccc(O)cc1`, the composite z-score was 1.91.

In turn, `COC1OC[C@]2(C)[C@H]3C4=C(CN2C(=O)OC(C)(C)C)[C@H](C)C(CO)C(CO)C4CC[C@@H]13` (stereo not given in full) showed a composite z-score of 2.88.

`COCCCNC(=O)[C@]1(CCS(=O)(=O)c2ccccc2)N=C(c2ccc(OCCCO)cc2)O[C@@H]1c1ccccc1N=[N+]=[N-]` yielded a composite z-score of 2.39.

With `CCCNC(=O)[C@@]1(c2ccc([N+](=O)[O-])cc2)CC(=O)N(C2CCCCC2)[C@@H]1c1ccc(CO)cc1`, the composite z-score was 2.01.

Molecule `[N-]=[N+]=NCc1ccccc1C[C@@]1(C(=O)N2CCOCC2)N=C(c2ccc(OCCCO)cc2)O[C@@H]1c1ccccc1` registered a composite z-score of 2.92.

For `NC(N)=NCCCn1cc(CNC(=O)[C@@H](N)Cc2ccccc2)nn1`, the composite z-score was found to be 0.96.

`COC(=O)[C@@]1(Cc2ccc(OC)cc2)[C@H]2c3cc(C(=O)N(C)C)n(CCO)c3C[C@H]2CN1C(=O)c1ccccc1`: the composite z-score stood at 1.19.

Take `COCCCNC(=O)[C@@]1(Cc2ccccc2CN=[N+]=[N-])N=C(c2ccc(OCCCO)cc2)O[C@H]1c1ccccc1`: the composite z-score is 2.85.

In the case of `C=C[C@@H](OC)[C@H](OC(=O)Nc1ccc(SC)cc1)c1ccc(O)c(F)c1`, the composite z-score worked out at 2.18.

`CCCCCCCCCCC(O)C1C=CC2C(=O)N(C)C(=O)C2N1Nc1ccc([N+](=O)[O-])cc1[N+](=O)[O-]` (stereo not given): the composite z-score came to 2.32.

For the molecule `O=C(NCc1ccccc1)[C@@H]1c2ccccc2C(=O)N(Cc2ccccc2C(F)(F)F)[C@H]1c1ccc(CO)cc1`, the composite z-score came out at 0.829.

The molecule `COCCOC(=O)N1C(=O)[C@@]2(c3cc(C#CCCO)ccc31)[C@H](C(=O)Nc1nc3ccccc3s1)[C@H]1C(=O)O[C@H](c3ccccc3)[C@H](c3ccccc3)N1[C@@H]2c1ccccc1OCCO` had a composite z-score of 1.22.

`COCCOC(=O)N1C(=O)[C@@]2(c3cc(C#CCC(C(=O)OC)C(=O)OC)ccc31)[C@H](C(=O)N1CCc3cc(OC)c(OC)cc3C1)[C@H]1C(=O)O[C@H](c3ccccc3)[C@H](c3ccccc3)N1[C@@H]2c1ccc(OCCO)cc1` displayed a composite z-score of 1.2.

`COc1ccc(CCNC(=O)[C@@]2(Sc3ccc(C)cc3)CC(=O)N(C3Cc4ccccc4C3)[C@@H]2c2ccc(CO)cc2)cc1`: the composite z-score came out at 1.23.

`CC1=C([C@H](O)CCc2ccccc2)[C@H](CO)[C@@H]2C(=O)N(C)C(=O)[C@@H]2C1` gave a composite z-score of 0.58.

On to `COc1ccccc1CN1C(=O)c2ccccc2[C@@]2(Cc3ccccc3N(CC(F)(F)F)C2=O)[C@@H]1c1ccc(CO)cc1`, for which the composite z-score is 0.384.

In the case of `CC(C)(C)OC(=O)CC[C@]1(C(=O)NCc2ccccc2)N=C(c2ccc(OCCCO)cc2)O[C@H]1c1ccccc1CN=[N+]=[N-]`, the composite z-score was found to be 2.45.

`O=C(NCC(F)(F)F)[C@@H]1c2ccccc2C(=O)N(Cc2ccc(OC(F)(F)F)cc2)[C@H]1c1ccc(CO)cc1` registered a composite z-score of 0.96.

Molecule `COc1ccc([Si](C)(C)[C@H]2[C@H](CCn3cc([C@H](O)c4ccccc4)nn3)O[C@@]3(C(=O)N(Cc4ccc(N5C(=O)c6cccc7cccc5c67)cc4)c4ccccc43)[C@@H]2C)cc1` returned a composite z-score of 0.769.

`CCCCCCc1nc(C2CC2)cc2c1[Si](C(C)C)(C(C)C)O[C@H]2c1ccccc1` yielded a composite z-score of -0.724.

`COc1cc2c(cc1OC)CN(C(=O)[C@@H]1[C@H]3C(=O)O[C@H](c4ccccc4)[C@H](c4ccccc4)N3[C@H](c3ccc(OCCO)cc3)[C@@]13C(=O)Nc1ccccc13)CC2` gave a composite z-score of 2.25.

In turn, `CCOC(=O)C[C@H]1[C@H](OC(=O)c2ccc(C(=O)c3ccccc3)cc2)[C@@H](NC(=O)Cc2ccc(OC)cc2)c2cc(OCCCO)ccc2N1C(=O)c1ccccc1` had a composite z-score of 0.409.

On to `Cc1cc(C)c(C(O)C2C=CC3C(=O)NC(=O)C3N2Nc2ccc(Cl)cc2Cl)c(C)c1` (stereo not given), for which the composite z-score amounted to 2.94.

For the origin of these results see PubChem BioAssay.
